Sfp PPTase inh = inhibitors of Bacillus subtilis Sfp phosphopantetheinyl transferase. Q9F4F7. Biochemical Sfp PPTase activity, qHTS. Potency, µM, actives largely listed as inhibitors. 310,000 tested, 3.5% active;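 further: the enzyme is Sfp with the accession as filed and its product quenches rhodamine fluorescence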
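Reaction rates are the 30-min fluorescence difference (ex 525, em 598 nm) in wells containing 15 nM Sfp, 5 uM rhodamine-CoA and 12.5 uM BHQ-2-YbbR at pH 7.6 with 10 mM MgCl2.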
Epigenetic reg = derepresses silenced GFP reporter in murine cells. murine LDR cells, GFP reporter derepression, 30 h. Potency, µM (series often up to 53.9 µM), actives largely listed as activators. 280,000 tested, 0.2% active. AID 1865; further: nearly all actives have a fitted effect of over 60% in size
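In this reporter-derepression format, murine cells bearing a silenced integrated CMV-GFP locus incubate with test compound (30 h, 37 C), then are washed and imaged; fluorescent objects of 20–120 um count as induced cells.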
RORg inh = blocks mouse ROR gamma transcriptional activity; P51450; Drosophila S2 Gal4-RORgamma UAS-luciferase reporter, 20 h; Potency, µM (top dose mostly 53.6 µM), usual class: inhibitors; 310,000 tested, 5.4% active; AID 2551; further: nearly all actives have a fitted effect of over 60% in size
Target sequence (P51450 whole entry, looked up, the tested form may be a part): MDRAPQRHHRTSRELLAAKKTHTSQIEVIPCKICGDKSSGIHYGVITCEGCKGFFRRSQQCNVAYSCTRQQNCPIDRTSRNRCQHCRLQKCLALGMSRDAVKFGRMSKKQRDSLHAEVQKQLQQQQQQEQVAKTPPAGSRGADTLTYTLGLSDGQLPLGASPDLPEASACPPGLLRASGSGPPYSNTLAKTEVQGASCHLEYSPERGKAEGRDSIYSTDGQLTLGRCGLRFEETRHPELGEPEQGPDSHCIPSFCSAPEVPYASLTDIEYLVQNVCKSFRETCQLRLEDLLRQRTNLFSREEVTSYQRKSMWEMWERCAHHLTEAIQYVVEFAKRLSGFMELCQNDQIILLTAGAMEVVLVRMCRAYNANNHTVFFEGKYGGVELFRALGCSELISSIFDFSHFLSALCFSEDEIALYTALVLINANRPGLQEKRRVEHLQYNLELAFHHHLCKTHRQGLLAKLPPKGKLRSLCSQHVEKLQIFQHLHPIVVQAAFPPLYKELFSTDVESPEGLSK
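Read-out: Photinus luciferase luminescence; inhibitors lower reporter signal. Insect Schneider cells with Gal4-ROR gamma fusion under metallothionein promoter, UAS reporter; 700 uM final copper sulfate induction, 20 hr, ambient temperature.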
PINK1 modulator = changes PINK1 expression; Potency, µM (highest dose often 76.6 µM), usual class: activators; AID 624263; PINK1 immunofluorescence, high-content cytometry, 24 h; 410,000 tested, 0.2% active; active means well fitted activation curve with a large enough effect; inconclusive means small, poorly fitted or top-dose-only effect; cell line not stated here; further: nearly all actives have a fitted effect of over 65% in size
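Readout is PINK1 immunofluorescence, quantified alongside mitochondrial, cell and nuclear markers by laser-scanning microplate cytometry. Cells from a stable line were exposed to compound titrations (5 concentrations) for 24 hours, with CCCP controls.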
VP16 counter = Gal4-VP16 reporter inhibition counter-screen; Drosophila S2 Gal4-VP16 UAS-luciferase, luminescence, 20 h; Potency, µM (doses to about 53.6 µM), hits mostly inhibitors; 310,000 tested, 3.5% active; AID 2546;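 further: Gal4-VP16 expression switched on by copper sulfate through the metallothionein promoter; nearly all actives have a fitted effect of over 50% in size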
ClpP mod = qHTS Assay for Activators of ClpP; 340,000 tested, 1.9% active; AID 651965, 2013; Potency, µM (doses to about 57.5 µM); purified B. subtilis ClpP, FRET peptide cleavage, 20 min; active means well fitted falling curve with a large enough effect; inconclusive means small, poorly fitted or top-dose-only effect; inactive means no such curve, though single readings can be large or run the other way; further: the source files actives as falling curves though it sought activators and does not explain the sign; nearly all actives have a fitted effect of over 65% in size
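FRET quenching reversal measured ClpP activation: 10 microg/mL B. subtilis ClpP at pH 8 with the FRET-FV decapeptide, read at 430 nm after 320 nm excitation. The 20-min minus 0-min signal was scaled between DMSO/no-enzyme wells and ADEP (5.8 microM final).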
Large screens that a line does not name were inactive. Hits are enriched below; roughly 8.1% of the tested compounds scored in any of these assays. Unless noted, the call rests on the fitted dose curve; in most records, active means well fitted curve in the direction sought with a large enough effect; inconclusive means small, poorly fitted or top-dose-only effect, or another doubt; inactive means no such curve, though single readings can be large; an effect the other way counts as inactive or inconclusive.

COC(=O)c1nn(-c2ccc3c(c2)CCN3C(C)=O)cc1O	RORg inh 7.08µM, VP16 counter 8.91µM, ClpP mod 7.08µM
Cn1c(-c2cccs2)nc2ccccc21	RORg inh 13µM
CC1(C)OC(c2ccccc2)=C/C(=C/C=C2C(=O)c3ccccc3C2=O)O1	none (no result: ClpP mod)
COc1ccc(-c2nnc3n2-c2ccccc2SC3)cc1OC	Sfp PPTase inh 79µM
COc1ccc(-c2ccc(SCC(=O)c3cccs3)nn2)cc1	none
CC(Sc1ncc(S(=O)(=O)c2ccc(C(C)C)cc2)c(N)n1)C(=O)Nc1ccccc1 (stereo unspecified)	none (no result: Sfp PPTase inh, RORg inh, VP16 counter)
CCOc1ccc(CCNC(=O)Cn2ncn3c(cc4sc(C)cc43)c2=O)cc1OCC	none (no result: Sfp PPTase inh, RORg inh, VP16 counter)
COc1cccc(OC)c1C(=O)Nc1sc2c(c1C#N)CCC2	Sfp PPTase inh 40µM (no result: Epigenetic reg)
Cc1cc(C)cc(NC(=O)Cc2c(C(=O)O)c(C)cn2C)c1	none (no result: Sfp PPTase inh, RORg inh, VP16 counter)
O=C(O)c1cc(Br)ccn1	Sfp PPTase inh 35µM (no result: ClpP mod)
CC(CC(=O)Nc1nnc(C(C)(C)C)s1)c1ccccc1 (stereo unspecified)	Sfp PPTase inh 50.1µM (no result: Epigenetic reg)
CN(C)CCCNC(=O)c1ccc(Cc2nc3ccccc3[nH]2)cc1	none (no result: Sfp PPTase inh, RORg inh, PINK1 modulator, VP16 counter, ClpP mod)
COc1ccccc1NC(=O)CSc1nc2ccccc2c(=O)n1CCC(=O)NC1CCCCC1	none (no result: Sfp PPTase inh, RORg inh, VP16 counter)
O=C(NC(Cc1ccccc1)c1nc2ccccc2[nH]1)c1cccc([N+](=O)[O-])c1 (stereo unspecified)	PINK1 modulator inconclusive (no result: ClpP mod)
COc1ccc(/C=N\NC(=S)SCN2C(=O)C3CCC(C)(C2=O)C3(C)C)cc1 (stereo unspecified)	none (no result: Sfp PPTase inh, Epigenetic reg, RORg inh, VP16 counter)
CC1=NN(c2cccc(C(=O)O)c2)C(=O)/C1=C\C=C\c1ccco1	RORg inh 3.5µM, VP16 counter inconclusive
Cc1ccc(-n2cc(C(=O)c3ccccc3O)cn2)cc1	RORg inh 11µM, VP16 counter inconclusive
Cc1ccc(-n2cc(CNCCn3nc(C)cc3C)c(-c3ccc(F)cc3)n2)cc1	Sfp PPTase inh 44.7µM (no result: ClpP mod)
CCOC(=O)C1CCCN(C(=O)c2cccc(NC(=O)c3nsc4ccccc34)c2)C1 (stereo unspecified)	none (no result: Sfp PPTase inh, RORg inh, VP16 counter)
Cc1cc(=O)oc2cc(OCC(O)CN3CCN(c4ccccc4)CC3)ccc12 (stereo unspecified)	ClpP mod 32µM
CCc1ccccc1NC(=O)C/C(C)=N/NC(=O)COc1ccccc1C	RORg inh 11µM, VP16 counter inconclusive (no result: Epigenetic reg, ClpP mod)
Cn1c(CSCc2ccc(F)cc2)n[nH]c1=S	RORg inh inconclusive, VP16 counter inconclusive (no result: Epigenetic reg)
CC(=O)Oc1cccc(C(=O)Nc2ccc3c(c2)C(=O)N(CC2CCCO2)C3=O)c1 (stereo unspecified)	ClpP mod 32µM (no result: Epigenetic reg)
CCCn1c(SC(C)C(=O)O)nc2ccccc21 (stereo unspecified)	none
COc1ccc(-c2ccc([C@H]3[C@@H]4C=CCC[C@@]4(C)C(=O)N3Cc3ccccc3)c(F)c2)cc1OC	Sfp PPTase inh 20µM, RORg inh inconclusive
CC(=O)N1CCc2cc([N+](=O)[O-])ccc21	none (no result: Sfp PPTase inh, Epigenetic reg, RORg inh, VP16 counter)
O=C(NCC1CCCO1)Nc1ccc(Cl)cc1 (stereo unspecified)	none
CCOc1ccc(NC(=O)c2cnc3sc(N4CCOCC4)nn3c2=O)cc1	none (no result: Sfp PPTase inh, RORg inh, VP16 counter)
COC(=O)Cc1ccc(NC(=S)N2CCCCC2C)cc1 (stereo unspecified)	none
OC(COC(c1ccc(F)cc1)c1ccc(F)cc1)CN1CCCC1 (stereo unspecified)	Sfp PPTase inh 79µM (no result: Epigenetic reg)
Cc1ccc(C)c(-n2cc(CNCCc3cnccn3)c(-c3ccccc3)n2)c1	none
COc1cc(/C=C/c2ccnc3ccccc23)ccc1N(C)C	none (no result: Sfp PPTase inh, Epigenetic reg, RORg inh, VP16 counter)
Cc1cc(C(=O)N2CCN(c3ncccn3)CC2)c(C)o1	RORg inh 22µM
O=S(c1ccccc1O)S(=O)c1ccccc1O (stereo unspecified)	none (no result: Sfp PPTase inh, Epigenetic reg, RORg inh, VP16 counter, ClpP mod)
Nc1cc(=O)nc(SCC(=O)Nc2ccc(F)cc2)n1-c1ccc(Cl)cc1	none (no result: Sfp PPTase inh, RORg inh, VP16 counter)

Assay outcomes deposited in PubChem by National Center for Advancing Translational Sciences (NCATS).
